High-throughput results as filed in PubChem.
FEN1 inhibitor: blocks human flap endonuclease 1. P39748. Recombinant FEN1 flap cleavage, fluorescence, 15 min. Potency, µM (highest dose often 114 µM), for the others: top-dose activity change, negative = inhibition, actives largely listed as inhibitors. hit rate 0.35% among 390,000; note: potency is the fitted concentration of half-maximal effect; % is set by controls: 0 for no effect and ±100 for the full control effect; nearly all actives have a fitted effect of over 65% in size
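Potency values derive from four-parameter Hill fits of normalized qHTS data. The reaction used 10 nM FEN1 preincubated 15 min at room temperature with compound, then 50 nM DNA substrate, read at 0 and 15 min.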
PLK1 PBD block: blocks phosphopeptide binding to human PLK1 polo-box domain | Potency, µM, without a hit: max response, negative = inhibition, usual class: inhibitors | hit rate 2.8% among 360,000 | P53350 | Plk1 PBD binding of FITC phosphopeptide, fluorescence polarization; note: potency is the fitted concentration of half-maximal effect; series mostly up to about 57 µM; % is set by controls: 0 for no effect and ±100 for the full control effect; nearly all actives have a fitted effect of over 65% in size
WRN inhibitor: blocks human WRN helicase; Q14191; WRN helicase unwinding, fluorescent forked duplex, kinetic; Potency, µM (series often up to 114 µM), for the others: at the top dose activity change, negative = inhibition, most hits filed as inhibitors; hit rate 0.46% among 360,000; note: potency is the fitted concentration of half-maximal effect; % is set by controls: 0 for no effect and ±100 for the full control effect; nearly all actives have a fitted effect of over 55% in size
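Enzyme (20 nM final) and test compound sit together 15 min at room temperature before substrate addition. Substrate is a single-forked duplex oligonucleotide (100 nM) labelled with fluorophore and quencher, with 2 mM ATP; helicase unwinding raises red fluorescence, read kinetically.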
TCR act: activates T cell receptor signaling. primary human leukocytes, anti-CD3, IL-2 HTRF, 48 h. Potency, µM (titrated, usually from 9.22 µM), for inactives: at the top dose activation of IL-2 secretion, hits mostly activators. 330,000 tested, under 10 active. AID 504894; note: % of control where 0% means no effect
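IL-2 produced over 48 hr by a-CD3 bead-stimulated primary human leukocytes exposed to compounds was detected with a homogeneous time-resolved FRET immunoassay, 665nm acceptor signal after 320nm excitation.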
VDR inhibitor: vitamin D3 receptor (human) inhibition | Potency, µM, for inactives: max response, negative = inhibition, actives largely listed as inhibitors | VDR-SRC2-3 peptide fluorescence polarization, 2 h | AID 504847 | hit rate 0.93% among 400,000; note: potency is the fitted concentration of half-maximal effect; % is set by controls: 0 for no effect and ±100 for the full control effect
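Signal is fluorescence polarization, reporting how far test compounds block the interaction of VDR with the SRC2-3 coregulator peptide after a 2 h room-temperature incubation.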
PI5P4Ka inh: inhibitors of human PI5P4K alpha. PI5P4Kalpha enzyme, ADP-Glo luminescence, 60 min; stronger effect = lower value. AID 652105. hit rate 1.2% among 330,000. max response, %. P48426; active = max response of -50% or lower; inconclusive = between -30% and -50%; inactive = -30% or higher; note: value at the top dose of about 77 µM; % is set by controls: 0 for no effect and ±100 for the full control effect
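Quantitative HTS of the MLSMR library against PI5P4Kalpha with substrate. ATP added last at 5 microM final; room temperature, 60 minutes. Remaining ATP depleted, ADP converted and read as luminescence.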
TbPYK confirm: Trypanosoma brucei pyruvate kinase inhibition, cherry-pick confirmation. hit rate 67% among 890. shares compounds with PLK1 PBD block. Potency, µM (doses to about 76.9 µM), inactives show at the top dose activity change, negative = inhibition, most hits filed as inhibitors. recombinant TbPYK, Kinase-Glo ATP luminescence. AID 720569; note: potency is the fitted concentration of half-maximal effect; % is set by controls: 0 for no effect and ±100 for the full control effect; nearly all actives have a fitted effect of over 70% in size
TbPYK ADP-Glo: orthogonal confirmation of Trypanosoma brucei pyruvate kinase inhibitors | shares compounds with PLK1 PBD block | recombinant TbPYK, ADP-Glo luminescence, 60 min | Potency, µM (doses to about 76.9 µM), for the others: at the top dose activity change, negative = inhibition, usual class: inhibitors | hit rate 62% among 890 | AID 720584; note: potency is the fitted concentration of half-maximal effect; % is set by controls: 0 for no effect and ±100 for the full control effect; nearly all actives have a fitted effect of over 75% in size
The depositor's hits bear a star; ? = inconclusive; . = not tested or not shown; [ ] = dose if it differs, or a comment. A selection: hits, their analogues and other compounds. The true share with any hit is near 3.7%. Unless noted, calls come from the whole dose curve; as a rule, active = well fitted curve in the direction sought with a large enough effect; inconclusive = small, poorly fitted or top-dose-only effect, or another doubt; inactive = no such curve, though single readings can be large; an effect the other way counts as inactive or inconclusive.

SMILES	FEN1 inhibitor	PLK1 PBD block	WRN inhibitor	TCR act	VDR inhibitor	PI5P4Ka inh	TbPYK confirm	TbPYK ADP-Glo
Cc1cc(Br)ccc1NC(=O)CN(C)C(=O)Cn1c(=O)cnc2ccccc21	3.9%	-15.0%	-0.1%	-2.2%	6.5%	-27.3	?	?
Nc1c(C(=O)N2CCOCC2)sc2nc(N3CCOCC3)c3c(c12)CCCC3	-24.3%	26.7µM*	-12.5%	2.4%	70.8µM*	-22.3	7.94µM*	14.1µM*
CCOC(=O)CNC(=O)CSc1nnc(-c2ccccc2)n1Cc1ccco1	1.5%	-9.5%	-15.4%	-4.6%	11.3%	-10.5	2.24µM*	1.41µM*
Cc1c(C(=O)N2CCOCC2)oc2c1-c1nn(CC(=O)NCc3ccccc3)cc1CC2	-3.5%	.	.	.	1.5%	.	.	.
CCc1ccccc1NC(=O)CSc1nc2c(oc3ccccc32)c(=O)n1-c1ccccc1F	-4.2%	.	.	.	14.5%	.	.	.
O=C(O)[C@H]1O[C@@H](Oc2ccc3ccc(=O)oc3c2)[C@H](O)[C@@H](O)[C@@H]1O	.	.	.	.	-0.6%	.	.	.
CCOCN(C(=O)CSc1nc2ccccc2[nH]1)c1c(C)cccc1CC	1.4%	.	.	.	7.6%	.	.	.
Cc1ccc(Cn2ccnc2SCC(=O)Nc2ccc3c(c2)OCCO3)cc1	5.1%	.	.	.	16.5%	.	.	.
O=C1Nc2ccccc2Nc2ccccc21	3.8%	-1.7%	6.4%	4.4%	-6.3%	8.0	.	.
CN(C)c1cccc2c(C=C(C#N)C#N)ccc(N(C)C)c12	-3.6%	-8.6%	-13.4%	3.9%[46.1 µM]	-13.3%	-12.8	?	?
O=C(Cc1ccccc1)Nc1cccc(N2C(=O)C=CC2=O)c1	7.8%	5.32µM*	44.7µM*	8.7%[46.1 µM]	?	-52.2*	5.62µM*	8.91µM*
O=S(=O)(Nc1c(Br)cc(Br)c2cccnc12)C1CCCCC1	0.9%	.	.	.	-4.8%	.	.	.
CC(=O)C1=C(C)NC(SCC(N)=O)=C(C#N)C1C (stereo unspecified)	6.2%	21.2µM*	-3.8%	-1.5%	?	?	?	?
COc1ccccc1CNC(=O)C(=O)NCC(c1ccc2c(c1)OCO2)N1CCOCC1 (stereo unspecified)	0.6%	.	.	.	7.1%	.	.	.
CC(C)C[C@@H](CC(=O)N[C@@H](CCC(=O)O)CC(=O)O)NC(=O)[C@@H]1CCCC[C@H]1NC(=O)C[C@@H](NC(=O)C[C@H](Cc1ccccc1)NC(=O)[C@@H]1CCCC[C@H]1N)C(C)C	.	.	.	.	0.4%	.	.	.
O=C1/C(=C\c2ccncc2)CCc2ccccc21	-4.5%	-7.6%	-21.5%	-2.2%	79.4µM*	-27.8	?	7.3%
CCOc1ccccc1N1C(=O)CC(Sc2n[nH]c(-c3ccccc3)n2)C1=O (stereo unspecified)	9.2%	7.52µM*	-12.2%	-3.0%	-10.8%	-18.0	7.08µM*	12.6µM*
O=C1C(=Cc2ccc(F)cc2)CCc2ccccc21	.	-15.1%	-5.6%	.	.	?	28.2µM*	9.7%
S=c1[nH]nc(-c2ccccc2)n1/N=C/C=C/c1ccco1	1.4%	-5.3%	-1.0%	0.5%[46.1 µM]	-26.5%	-15.4	.	.
CCCCC(CC)C(=O)Nc1ccc(Nc2ccccc2)cc1 (stereo unspecified)	-2.4%	-1.8%	-8.2%	-0.9%[46.1 µM]	-0.6%	-12.3	.	.
O=C1C=CC(=O)N1c1ccc(-c2nc3ccccc3o2)cc1	.	8.44µM*	-10.3%	.	.	-59.9*	-94.7%	11.2µM*
CCOC(=O)C1C(=O)CC(C)(O)C(C(=O)OCC)C1c1ccc(Br)o1 (stereo unspecified)	0.7%	-6.8%	-11.6%	-2.7%	-0.2%	-7.6	?	-26.3%
CCS(=O)(=O)Nc1cccc(-c2cn3c(n2)SCC3)c1	15.9%	?	-1.1%	-3.2%	-4.3%	-0.7	.	.
O=C(O)c1cccc(N2C(=O)C=CC2=O)c1	.	11.9µM*	-24.9%[11.6 µM]	.	.	?	25.1µM*	35.5µM*
Cc1cccc(OCC(=O)NC(=S)NNC(=O)c2ccncc2)c1	-0.6%	5.32µM*	?	.	70.8µM*	-73.2*	3.55µM*	5.62µM*
SMILES	FEN1 inhibitor	PLK1 PBD block	WRN inhibitor	TCR act	VDR inhibitor	PI5P4Ka inh	TbPYK confirm	TbPYK ADP-Glo
COc1ccc(/C=N/NC(=O)c2ccccc2OCc2ccccc2)c(OC)c1	-0.8%	-9.5%	-9.6%	0.7%	2.5%	-7.9	.	.
CCOc1cc(CNC(=O)c2ccccc2NC(=O)c2nsc3ccccc23)ccc1OC	0.3%	.	.	.	10.2%	.	.	.
Cc1ccccc1OCc1ccc(-c2nc(C#N)c(NCc3cccnc3)o2)o1	-21.6%	.	.	.	-2.6%	.	.	.
Nc1c(C(=O)Nc2ccc(Cl)cc2)sc2nc(N3CCOCC3)c3c(c12)CCCC3	4.4%	?	-2.5%	-4.9%	11.8%	-8.3	?	?
COc1cccc(NC(=O)c2sc3nc(N4CCOCC4)c4c(c3c2N)CCCC4)c1	17.0%	?	-13.3%	-11.1%	12.5%	-22.6	?	?
CC1(C)Cc2c(c(N3CCOCC3)nc3sc(C(=O)N4CCCCC4)c(N)c23)CO1	8.6%	?	6.4%	-2.6%[46.1 µM]	?	-20.0	0.398µM*	2.51µM*
CCOc1ccc(C(=O)N/N=C/c2ccc(-c3ccc(S(=O)(=O)Nc4ncccn4)cc3)o2)cc1	?	-21.1%	?	0.2%	-2.9%	.	.	.
COC(=O)c1cccc(-n2c(CCC(=O)O)ccc2-c2ccc(OC)cc2)c1	-17.1%	.	.	.	-26.0%	.	.	.
Cc1c(Cl)cccc1NC(=S)N(CCCN1CCOCC1)Cc1cccs1	-10.1%	-5.8%	-6.0%	-4.7%[46.1 µM]	-9.8%	6.9	.	.
O=C(NC1CC1)c1sc2cc([N+](=O)[O-])ccc2c1Cl	-1.1%	1.1%	12.2%	-7.4%	-7.6%	-2.6	.	.
CC(C)(C)n1ncc2c(=O)n(Cc3cccc(C(F)(F)F)c3)cnc21	-20.7%	.	.	.	.	.	.	.
Cc1ccnc(NC(=S)N2CCN(c3cccc(C(F)(F)F)c3)CC2)c1	-10.6%	-7.1%	-11.6%	4.8%	-18.5%	?	2.24µM*	2.82µM*
CC(=O)C1=C(C)NC(SCC(=O)c2ccc(F)cc2)=C(C#N)C1CC(C)C (stereo unspecified)	-11.3%	?	-20.2%	24.7%	-22.3%	-57.0*	1.12µM*	1.78µM*
